Measured values published in PubChem BioAssay (Tox21).
Inconclusive results are not listed. Active and inactive are the calls of the source. The call rests on the fitted dose curve; in most records, active means well fitted cell-killing curve with a large enough effect in the repeat runs; inconclusive means weak or mixed curves, or effect the other way; inactive means flat fitted curve, though single readings scatter.

Assay: cAMP Responsive Elements (CRE) small molecule agonists, cell-based qHTS assay: qHTS cell viability counter screen (AID 2060914);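 further: viability read after 3 h of compound exposure; nearly all actives have a fitted effect of over 50% in size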
Conditions: CRE-bla HEK293T viability, CellTiter-Glo luminescence, 5 h; series mostly up to 92.4 µM; activity change, negative = cytotoxicity: at the top concentration
Summary of the method: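 CRE-bla HEK 293T cells, plated 18 h at 37 °C, were exposed to compounds for 3 h at 37 °C/5% CO2. Viability was then measured in the same wells by CellTiter-Glo luminescence after 30 min at room temperature.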
On the % scale 0 is the no-effect control and ±100 the full control effect.

Row | Compound | activity change, negative = cytotoxicity | Potency
1 | O=[N+]([O-])c1ccc(O)cc1C(F)(F)F | -15.9% (inactive) | 
2 | C=CC(C)(CCC=C(C)C)OC(=O)/C=C/c1ccccc1 (configuration not stated) | -1.29% (inactive) | 
3 | CCCC(=O)OC(C)(C)Cc1ccccc1 | 8.72% (inactive) | 
4 | CCC1Nc2cc(Cl)c(S(N)(=O)=O)cc2S(=O)(=O)N1 (configuration not stated) | -1.24% [at 42.5 µM] (inactive) | 
5 | COC(=O)c1ccccc1Cl | 11.1% (inactive) | 
6 | O=C1C(c2[nH]c3ccc(S(=O)(=O)O)cc3c2O)=Nc2ccc(S(=O)(=O)O)cc21 | 6.3% (inactive) | 
7 | NC(=O)/N=N/C(N)=O |  | inactive
8 | Cc1cc(O)cc2c1O[C@](C)(CCC[C@H](C)CCC[C@H](C)CCCC(C)C)CC2 | 0.407% [at 42.5 µM] (inactive) | 
9 | CC(C)(C)C(=O)Oc1ccc(S(=O)(=O)Nc2ccccc2C(=O)NCC(=O)O)cc1 | -2.98% [at 42.5 µM] (inactive) | 
10 | Nc1ccc2c(O)cc(S(=O)(=O)O)cc2c1 | -15.7% (inactive) | 
11 | COc1ccc2nc(N)sc2c1 |  | inactive
12 | CC(C)c1ccc(O)c(C(C)C)c1 | -12.8% (inactive) | 
13 | CCN(CC)c1ccc(C(=C2C=CC(=[N+](CC)CC)C=C2)c2cc(S(=O)(=O)O)ccc2S(=O)(=O)[O-])cc1 | -13.7% [at 42.5 µM] (inactive) | 
14 | C1OCOCO1 | 14.8% (inactive) | 
15 | CCCCCCCC/C=C\CCCCCCCC(=O)OC(CO)CO | 8.09% (inactive) | 
16 | CCCCCCCCCCO[C@@H]1O[C@H](CO)[C@@H](O)[C@H](O)[C@H]1O | 11.1% (inactive) | 
17 | CN1CN(C)CN(C)C1 | -0.133% (inactive) | 
18 | CCC(CO)(CO)[N+](=O)[O-] | -2.71% (inactive) | 
19 | O=C(O)Cc1ccc(CCNS(=O)(=O)c2ccc(Cl)cc2)cc1 | -28.7% [at 42.5 µM] (inactive) | 
20 | CCCCCOc1ccc(C2SC(=O)NC2=O)cc1OCC (configuration not stated) | -11.4% [at 42.5 µM] (inactive) | 
21 | O=C(c1cc(O)c(O)c(O)c1)c1ccc(O)c(O)c1O |  | inactive
22 | CC(C)c1ccc2c(c1)CC[C@H]1[C@](C)(CN)CCC[C@]21C | -12.6% (inactive) | 
